In PubChem BioAssay AID588852 (The Scripps Research Institute Molecular Screening Center, 2011) one finds inhibition data, which are given here for 90 molecules.

The whole screen tested about 360,000 compounds, of which about 4,600 (1.3%) were called active.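 How the source made its calls: active means percent inhibition above its own plate's cutoff, namely the mean of that plate's compound wells plus 3 SD; inactive means the rest.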 Only a selection was taken, and actives are over-represented in it overall.

Sequence of Muscarinic acetylcholine receptor M1 (Homo sapiens) (P11229 whole entry, looked up): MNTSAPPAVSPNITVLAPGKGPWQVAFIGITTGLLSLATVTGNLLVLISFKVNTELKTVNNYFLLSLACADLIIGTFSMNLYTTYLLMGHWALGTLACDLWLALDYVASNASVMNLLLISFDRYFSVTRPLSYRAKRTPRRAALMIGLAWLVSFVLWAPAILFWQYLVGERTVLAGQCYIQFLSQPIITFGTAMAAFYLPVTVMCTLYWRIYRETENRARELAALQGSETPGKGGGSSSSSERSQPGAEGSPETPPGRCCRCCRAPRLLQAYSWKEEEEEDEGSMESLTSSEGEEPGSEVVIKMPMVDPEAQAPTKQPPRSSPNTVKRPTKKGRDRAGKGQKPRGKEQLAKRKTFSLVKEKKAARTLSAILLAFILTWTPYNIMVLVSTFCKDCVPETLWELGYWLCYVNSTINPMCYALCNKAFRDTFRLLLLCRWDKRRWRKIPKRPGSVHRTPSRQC

The experiment addresses Muscarinic acetylcholine receptor M1 (Homo sapiens) (UniProt P11229). Nature of the experiment: CHRM1 blockers of acetylcholine calcium response – CHO-K1 cells, Fluo-8 calcium fluorescence, 1536-well, primary screen (AID 588852).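 Further: peak over basal fluorescence ratio during 140 s after agonist addition; 0% = ACh EC80 plus DMSO and 100% = DMSO alone without agonist.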 The following applies: CHO-K1 hM1, Fluo-8 calcium fluorescence, ACh EC80 antagonist; at 3 µM; stronger effect = higher value.
Consider `CSc1nc2sc3c(c2c(=O)[nH]1)CCc1ccccc1-3`, for which the inhibition was -1.53% (inactive).
For `CSCCC(NC(=O)c1ccccc1)C(=O)N1CCN(Cc2ccc(Cl)cc2)CC1` (stereo not given), the inhibition is 31.4% (active).
To `COc1cc(/C=C/C(=O)N2c3ccccc3Sc3ccc(C(F)(F)F)cc32)cc(OC)c1OC` belongs -6.22% (inactive).
For the molecule `CCCCC(=O)N(C)c1c(CC)nc2c(OCc3ccc(Cl)cc3Cl)cccn12`, the inhibition was 23.1% (inactive).
On to `Cc1ccc(SCC(=O)N2CCN(c3ccc(F)cc3)CC2)cc1`, for which the inhibition is 1.11% (inactive).
With `CC(=O)Nc1ccc(S(=O)(=O)N2CCC(C(=O)NC3CC3)CC2)cc1`, the inhibition is -7.82% (inactive).
`O=C(NCCN1CCOCC1)c1ccc2c(c1)N(Cc1cccc(Cl)c1)C(=O)c1ccccc1S2(=O)=O`: the inhibition was -3.27% (inactive).
As to `O=C(Nc1ccncc1)c1cc2ccccc2o1`, the inhibition was 11.1% (active).
On to `CCCCc1nc2ccc(F)cc2cc1C`, for which the inhibition was -6.44% (inactive).
As to `Fc1cccc2ncnc(OCc3ccccc3)c12`, the inhibition is -13.7% (inactive).
To `CC(C)c1ccc(N2CC(C(=O)Nc3nccs3)CC2=O)cc1` (stereo not given) belongs 12.6% (inactive); to `OCCC1CN(Cc2ccc3nsnc3c2)CCN1C1CCCCC1` (stereo not given), 31.7% (active); to `Cc1cccc(CN2CCN(C3CN(Cc4cn(Cc5ccccc5F)nn4)S(=O)(=O)C3)CC2)c1` (stereo not given), -4.3% (inactive).
With `Cc1nc(NC(=O)CCC(=O)O)sc1C(=O)N(C)C`, the inhibition is 2.74% (inactive).
Take `Cn1cc(CN2CCCCC2c2ccccn2)c(-c2ccc3c(c2)OCCO3)n1` (stereo not given): the inhibition is -3.05% (inactive).
In the case of `CC(C)C[C@H](NC(=O)[C@@H]1O[C@H]1C(=O)O)C(=O)NCCCCN=C(N)N`, the inhibition was -28.2% (inactive).
Consider `CCN(CC)c1ccc(NC(=O)CN2CCN(c3ccccn3)CC2)cc1`, for which the inhibition is -1.84% (inactive).
For the molecule `COc1ccc(C(=O)NN2C(=O)C3C(c4ccccc4)C=CC(c4ccccc4)C3C2=O)cc1` (stereo not given), the inhibition is 27.3% (active).
For `Cn1ccnc1SCC(=O)Nc1ccc2c(c1)OCCO2`, the inhibition was -13.9% (inactive).
Take `COc1ccc2cc(C(=O)NCC3CCCO3)[nH]c2c1` (stereo not given): the inhibition is -11.4% (inactive).
In the case of `CCN(CC(=O)NC(C)C)C(=O)c1cc(S(=O)(=O)N2CCCCC2)ccc1N1CCCCC1`, the inhibition is -0.72% (inactive).
On to `C[C@@H](C(=O)Nc1ccc2ccccc2c1)[C@@H]1C[C@@]1(C)[C@@H](NC(=O)c1cccnc1)c1ccccc1`, for which the inhibition is -3.75% (inactive).
Turning to `Cc1ccc2cc3cc(C(=O)N4CCCCCC4)oc3nc2c1`, the inhibition was -17.6% (inactive).
Turning to `Oc1ccccc1N1CCN(c2ncnc3sc(-c4ccccc4)cc23)CC1`, the inhibition is 25.7% (active).
For the molecule `CC(C)Oc1cc(F)ccc1-c1cc(C(=O)Nc2ccc(F)cc2)[nH]n1`, the inhibition was 5.41% (inactive).
To `CCOC(=O)N1CCN(Cc2nc3cc(NC(C)=O)ccc3n2C)CC1` belongs -2.65% (inactive).
In the case of `Cc1ccccc1OCC(=O)NNC(=O)c1cc(S(=O)(=O)N(C)C)ccc1N1CCCC1` it was -9.89% (inactive).
To `CCN1CCN(CCNC(=O)c2ccc(/C=C3/Sc4ccccc4N(Cc4cccc(C)c4)C3=O)cc2)CC1` belongs 35.2% (active).
As for `CN(C)CCCCCN(C)Cc1cc2ccccc2o1`, the inhibition was -3.73% (inactive).
In the case of `Cc1ccc(NC(=O)CN2CCc3ccccc3C2)cc1C` it was -11% (inactive); in that of `O=C1CCCC2=C1C(c1cccs1)n1nc(SCc3ccccc3)nc1N2` (stereo not given), -6.44% (inactive); in that of `CCOC(=O)N1CCN(C(=O)c2ccc3c(=O)n(CCc4ccc(OC)c(OC)c4)c(=O)[nH]c3c2)CC1`, 62.3% (active).
To `c1ccc2c(c1)OCC(CNc1ncnc3nc[nH]c13)O2` (stereo not given) belongs 101% (active).
For the molecule `FC(F)(F)Oc1ccc(-c2cn3cccnc3n2)cc1`, the inhibition was 12.5% (inactive).
With `O=C(Nc1ccc2ccccc2c1)Nc1ccc2snnc2c1`, the inhibition is 32.8% (active).
Regarding `Cc1ccc(C(=O)Nc2ncccc2C)cc1S(=O)(=O)N1CCOCC1`, the inhibition is -9.39% (inactive).
`NS(=O)(=O)c1cccc(NC(=O)CC23CC4CC(CC(Br)(C4)C2)C3)c1`: the inhibition was 6.38% (inactive).
Regarding `CC(=O)NC(c1cccs1)c1cc(Br)c2cccnc2c1O` (stereo not given), the inhibition is -13.2% (inactive).
`Cc1ccc(C)c(N2CCN(C(=O)CCCn3c(=O)c4cccn4c4cccnc43)CC2)c1`: the inhibition is -0.03% (inactive).
Turning to `COC(=O)c1ccc(CN2C(=O)C(Cc3ccccc3)ON=C2c2ncccc2C)o1` (stereo not given), the inhibition is 0.28% (inactive).
In the case of `COc1cccc(OCc2cc(C(=O)N3CCN(C(=O)c4ccco4)CC3)no2)c1` it was -3.65% (inactive).
As to `COc1ccc(Cc2nc3ccc(C(=O)N4CCC(N(C)C)C4)cc3o2)cc1` (stereo not given), the inhibition is 3.18% (inactive).
For `Cc1ccc(C(=O)NCC(c2cccs2)N(C)C)cc1S(=O)(=O)N1CCOCC1` (stereo not given), the inhibition is 50.7% (active).
In the case of `CC#CC[N+](C)(C)CCCCCC`, the inhibition is -12.7% (inactive).
As to `Cc1ccc(Cl)c(OCC(=O)NN2CCN(C)CC2)c1`, the inhibition is -16.2% (inactive).
For the molecule `O=C(CSc1nc2ccccc2c(=O)n1CCCO)NC1CC1`, the inhibition was -2.1% (inactive).
`Cc1cc(C)cc(OCC(=O)OCC(=O)NC2CCCC2)c1`: the inhibition is 5.15% (inactive).
Regarding `CN(CCOc1ccccc1)Cc1nc2cc(Cl)ccc2c(=O)[nH]1`, the inhibition is -3.58% (inactive).
Regarding `Cc1ccc2cc(CCNC(=O)c3ccc4c(c3)OCO4)c(=O)[nH]c2c1`, the inhibition is -6.75% (inactive).
`CCCN1CNC(=S)N(CCc2ccccc2)C1`: the inhibition is -6.28% (inactive).
In the case of `CC(C)N1CCC(N2CCN(Cc3cccnc3)CC2CCO)CC1` (stereo not given) it was -8.8% (inactive); in that of `CN(C)CCNC(=O)c1cccc(-c2cnc3c(NC=O)cc(-c4cccc(C(F)(F)F)c4)cn23)c1`, 2.76% (inactive).
To `Cc1cc2cc3c(cc2nc1SCC(=O)Nc1c(C)cccc1C)CCC3` belongs -12.5% (inactive); to `CN1CCN(C2Cc3ccc(Cl)cc3Sc3ccc(F)cc32)CC1` (stereo not given), 60% (active).
In the case of `O=C1C2C3C=CC(C3)C2C(=O)N1c1ncc([N+](=O)[O-])s1` (stereo not given) it was -4.85% (inactive).
Take `O=C(CNC(=O)c1ccccc1Br)NCCSc1ccc(Br)cc1`: the inhibition was -10.6% (inactive).
As to `CN(CC(=O)Nc1ccc(F)cc1)CC(=O)Nc1ccc(Cl)c(S(=O)(=O)N2CCOCC2)c1`, the inhibition was -20.8% (inactive).
With `COc1ccccc1N(CC(=O)Nc1c(C)n(C)n(-c2ccccc2)c1=O)S(=O)(=O)c1ccccc1`, the inhibition was -20.5% (inactive).
With `COc1cc(/C=C2/SC(=S)N(Cc3ccccc3)C2=O)cc(OC)c1O`, the inhibition is 30.7% (active).
`COc1ccc(OC)c(-c2c(=O)n(OCc3ccccc3Br)c3ccccc3[n+]2[O-])c1`: the inhibition was -8.89% (inactive).
For `Cc1ccc(C(=O)NCC(=O)OCc2nnc(-c3ccccc3)o2)cc1`, the inhibition is -11.3% (inactive).
In the case of `COC(=O)[C@]1(S(=O)(=O)c2ccccc2)C[C@@H]2ON=C(c3ccc(OC)cc3)[C@@H]2C1` it was -7.9% (inactive); in that of `CCN1C(=O)[C@@H]2[C@@H]3CN(S(=O)(=O)c4ccccc4C)[C@@H](c4ccc(Cl)cc4)[C@@H]3C(=O)C[C@@H]2C1=O`, 4.67% (inactive); in that of `CCOc1ccc(C(=O)Nc2ccc(S(=O)(=O)Nc3cc(C)on3)cc2)cc1`, 0.49% (inactive).
Consider `c1ccc2cc(OCCN3CCCC3)ccc2c1`, for which the inhibition was -1.41% (inactive).
As to `CCC(C)(C)c1ccc(Oc2ccc(NC(=O)COC(=O)C3=COCCO3)cc2)cc1`, the inhibition was 24.8% (active).
Take `CN(C)C(=O)c1cccc(-c2cnc3sc(NCc4ccc5c(c4)OCO5)nn23)c1`: the inhibition is -4.01% (inactive).
To `CCC(C)NCCOCCOc1ccc(Br)cc1C` (stereo not given) belongs 34.6% (active); to `Clc1cccc(Cc2c(-c3cccc(Cl)c3)nc3ccc(Cl)cn23)c1`, -29.8% (inactive); to `CCOc1ccc(Nc2nc(Cc3nnc(SCC(=O)NC4CCCC4)n3C)cs2)cc1`, -22.9% (inactive).
`CCN(CC(=O)Nc1ccc(S(=O)(=O)N2CCCC2)cc1)CC(=O)Nc1cccc(OC)c1`: the inhibition was -10.7% (inactive).
As for `CC(C)(C)C(=O)NC1CC2CCCC(C1)N2C(=O)Nc1ccccc1F` (stereo not given), the inhibition was -7.35% (inactive).
For `COc1ccc(-c2cc(C(=O)N(C)Cc3ccccc3)c3ccccc3n2)cc1`, the inhibition is 41% (active).
With `OC[C@@H]1CN(Cc2ccc(F)cc2)C[C@H](n2cnc3c(NC4CCCC4)ncnc32)O1`, the inhibition is -0.24% (inactive).
As for `Cc1cc(OCCN2CCCC2)ccc1C(C)C`, the inhibition is -3.45% (inactive).
Consider `Cc1cc(C)cc(NC(=O)C(OC(=O)c2ccc(O)cc2)c2ccccc2)c1` (stereo not given), for which the inhibition was 29.5% (active).
Consider `CCOc1ccc(OCc2ccc(C(=O)N(C)c3ccccc3)o2)cc1`, for which the inhibition was -7.87% (inactive).
Regarding `COc1cccc(NC(=O)CN(C)C(=O)CSCc2nc3scc(-c4cccs4)c3c(=O)[nH]2)c1`, the inhibition is -1.71% (inactive).
Take `CN(C(=O)CN1C(=O)NC(C)(CCc2ccccc2)C1=O)c1ccccc1` (stereo not given): the inhibition was -11.9% (inactive).
To `CC1(C)Cc2c(sc3nc4n(c(=N)c23)CCCCC4)CO1` belongs 53.3% (active).
With `CC(=O)c1cccc(NC(=O)C2CCN(C(=O)c3ccccc3Cl)CC2)c1`, the inhibition is -5.19% (inactive).
Turning to `COc1ccccc1NC(=O)COC(=O)c1ccccc1SCC(=O)N1CCCC1`, the inhibition is -4.49% (inactive).
In the case of `COc1cccc(CNc2nc(NCc3cccs3)nc3ccsc23)c1` it was 51.9% (active); in that of `CC(C)(C)c1ccc(CCC2OCC(CN3CCOCC3)O2)cc1` (stereo not given), -5.48% (inactive).
Regarding `COc1ccc(C(C(=O)NC2CCCCC2)N(C(=O)Cc2c[nH]c3ccccc23)c2ccccc2)cc1OC` (stereo not given), the inhibition is -2.89% (inactive).
With `COc1ccc(NC(=O)COC(=O)C2COc3ccccc3O2)cc1` (stereo not given), the inhibition is -2.48% (inactive).
In the case of `O=C(Nn1cnnc1)c1cc(Cl)ccc1Cl` it was -9.41% (inactive); in that of `CCCCCn1c(=O)[nH]c2cc(C(=O)NCCCN3CCCCC3C)ccc2c1=O` (stereo not given), 27.5% (active); in that of `Cc1cc2c(cc1C)N1C(=O)c3cc4ccccc4cc3NC(=O)C1C(=O)N2` (stereo not given), -27% (inactive).
Take `Cc1ccccc1CN1C(=O)c2ccccc2Sc2ccc(C(=O)NCCCN3CCOCC3)cc21`: the inhibition is -18.2% (inactive).
